{"source": "the supplement of paper PMC12067093", "about": "“Discovery and optimisation of a covalent ligand for TRIM25 and its application to targeted protein ubiquitination” (Chemical Science, 2025)", "note": "About 21,000 targets were measured; listed, in parts, are those with the largest changes and a random draw of the rest.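 Further: competitive chemoproteomic profiling in live THP-1 cells with an iodoacetamide desthiobiotin (IA-DTB) probe, comparing probe-labelled peptide intensities in compound-treated cells against DMSO-treated controls.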"}
{"compound": "CC1Cc2ccccc2N1C(=O)C1CCCN(C1)C(=O)CCl (mixture of isomers) [TRIM25 ligand 11 (diastereomer mixture)]", "assay": "probe-labelled cysteine peptide fold change vs DMSO (competition) (log2 fold change); higher = less target engagement (more negative = stronger competition)", "conditions": "10 µM; THP-1; incubation time: 4 h"}
{"target": "NVL_O15381_460_LPQAFDFCHLAHLTPGFVGADLMALCR (UniProt O15381)", "probe-labelled cysteine peptide fold change": -0.219}
{"target": "NDUFB7_P17568_90_HDWDYCEHR (UniProt P17568)", "sequence (P17568 whole entry, looked up)": "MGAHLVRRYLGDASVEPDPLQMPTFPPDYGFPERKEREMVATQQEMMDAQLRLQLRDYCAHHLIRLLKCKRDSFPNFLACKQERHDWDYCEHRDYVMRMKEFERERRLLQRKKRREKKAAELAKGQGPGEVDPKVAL", "probe-labelled cysteine peptide fold change": 0.161}
{"target": "NID1_P14543_679_EGSPDALQNPCYIGTHGCDTNAACRPGPR (UniProt P14543)", "probe-labelled cysteine peptide fold change": 0.112}
{"target": "OCIAD2_Q56VL3_106_VSYIGVCQSK (UniProt Q56VL3)", "sequence (Q56VL3 whole entry, looked up)": "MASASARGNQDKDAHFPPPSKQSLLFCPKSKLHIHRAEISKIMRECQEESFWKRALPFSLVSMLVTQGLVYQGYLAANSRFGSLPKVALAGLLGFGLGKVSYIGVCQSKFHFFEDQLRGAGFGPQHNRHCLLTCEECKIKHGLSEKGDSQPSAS", "probe-labelled cysteine peptide fold change": -0.0503}
{"target": "PDLIM1_O00151_286_HRHPECYVCTDCGTNLK (UniProt O00151)", "sequence (O00151 whole entry, looked up)": "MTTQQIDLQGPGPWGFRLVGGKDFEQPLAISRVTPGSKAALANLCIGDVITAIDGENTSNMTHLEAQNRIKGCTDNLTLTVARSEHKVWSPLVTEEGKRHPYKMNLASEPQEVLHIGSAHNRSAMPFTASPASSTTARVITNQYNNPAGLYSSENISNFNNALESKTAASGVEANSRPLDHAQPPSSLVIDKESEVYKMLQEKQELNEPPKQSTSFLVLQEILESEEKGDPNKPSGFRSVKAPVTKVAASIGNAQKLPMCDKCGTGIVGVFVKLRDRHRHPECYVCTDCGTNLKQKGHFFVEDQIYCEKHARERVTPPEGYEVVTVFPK", "probe-labelled cysteine peptide fold change": 0.117}
{"target": "NOP2_P46087_393_ILDMCCAPGGK (UniProt P46087)", "sequence (P46087 whole entry, looked up)": "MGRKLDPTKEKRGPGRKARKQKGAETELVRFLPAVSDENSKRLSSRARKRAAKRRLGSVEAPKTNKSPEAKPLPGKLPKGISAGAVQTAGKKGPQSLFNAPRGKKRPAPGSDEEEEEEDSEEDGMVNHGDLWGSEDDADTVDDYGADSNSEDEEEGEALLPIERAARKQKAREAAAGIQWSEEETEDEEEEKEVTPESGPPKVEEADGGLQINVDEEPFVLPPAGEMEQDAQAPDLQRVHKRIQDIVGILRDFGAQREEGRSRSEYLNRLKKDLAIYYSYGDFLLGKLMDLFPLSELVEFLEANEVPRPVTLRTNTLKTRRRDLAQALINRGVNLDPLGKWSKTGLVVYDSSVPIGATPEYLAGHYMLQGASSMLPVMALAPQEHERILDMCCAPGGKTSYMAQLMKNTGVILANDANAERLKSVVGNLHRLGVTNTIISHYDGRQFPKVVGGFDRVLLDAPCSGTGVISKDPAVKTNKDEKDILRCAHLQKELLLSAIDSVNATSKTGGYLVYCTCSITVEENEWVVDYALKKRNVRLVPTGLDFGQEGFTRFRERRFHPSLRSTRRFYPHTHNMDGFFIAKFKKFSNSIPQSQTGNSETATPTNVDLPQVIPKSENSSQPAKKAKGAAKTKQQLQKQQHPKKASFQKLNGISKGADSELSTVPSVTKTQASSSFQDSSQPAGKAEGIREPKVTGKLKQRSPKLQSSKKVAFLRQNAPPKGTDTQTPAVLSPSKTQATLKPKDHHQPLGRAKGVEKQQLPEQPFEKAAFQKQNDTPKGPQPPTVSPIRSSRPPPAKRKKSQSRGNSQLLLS", "probe-labelled cysteine peptide fold change": -0.0381}
{"target": "PCID2_Q5JVF3_25_DGASCAELVSFK (UniProt Q5JVF3)", "probe-labelled cysteine peptide fold change": -0.115}
{"target": "NLRX1_Q86UT6_779_DLRDLLLHDQCQITTLR (UniProt Q86UT6)", "probe-labelled cysteine peptide fold change": -0.173}
{"target": "OPLAH_O14841_408_LLPASFPCIFGPGENQPLSPEASR (UniProt O14841)", "probe-labelled cysteine peptide fold change": -0.283}
{"target": "PABPC4_Q13310-3_488_VGSECPDR (UniProt Q13310)", "probe-labelled cysteine peptide fold change": -0.118}
{"target": "NOC4L_Q9BVI4_509_KGPEPVPLEFIPAQGLLGRPGELCAQHFTLS (UniProt Q9BVI4)", "probe-labelled cysteine peptide fold change": 0.0196}
{"target": "NLN_Q9BYT8_451_YNHAACFGLQPGCLLPDGSR (UniProt Q9BYT8)", "probe-labelled cysteine peptide fold change": 0.193}
{"target": "PARP4_Q9UKK3_1099_LLVYGFIPHCTQATLCALIQEK (UniProt Q9UKK3)", "sequence (Q9UKK3 whole entry, looked up)": "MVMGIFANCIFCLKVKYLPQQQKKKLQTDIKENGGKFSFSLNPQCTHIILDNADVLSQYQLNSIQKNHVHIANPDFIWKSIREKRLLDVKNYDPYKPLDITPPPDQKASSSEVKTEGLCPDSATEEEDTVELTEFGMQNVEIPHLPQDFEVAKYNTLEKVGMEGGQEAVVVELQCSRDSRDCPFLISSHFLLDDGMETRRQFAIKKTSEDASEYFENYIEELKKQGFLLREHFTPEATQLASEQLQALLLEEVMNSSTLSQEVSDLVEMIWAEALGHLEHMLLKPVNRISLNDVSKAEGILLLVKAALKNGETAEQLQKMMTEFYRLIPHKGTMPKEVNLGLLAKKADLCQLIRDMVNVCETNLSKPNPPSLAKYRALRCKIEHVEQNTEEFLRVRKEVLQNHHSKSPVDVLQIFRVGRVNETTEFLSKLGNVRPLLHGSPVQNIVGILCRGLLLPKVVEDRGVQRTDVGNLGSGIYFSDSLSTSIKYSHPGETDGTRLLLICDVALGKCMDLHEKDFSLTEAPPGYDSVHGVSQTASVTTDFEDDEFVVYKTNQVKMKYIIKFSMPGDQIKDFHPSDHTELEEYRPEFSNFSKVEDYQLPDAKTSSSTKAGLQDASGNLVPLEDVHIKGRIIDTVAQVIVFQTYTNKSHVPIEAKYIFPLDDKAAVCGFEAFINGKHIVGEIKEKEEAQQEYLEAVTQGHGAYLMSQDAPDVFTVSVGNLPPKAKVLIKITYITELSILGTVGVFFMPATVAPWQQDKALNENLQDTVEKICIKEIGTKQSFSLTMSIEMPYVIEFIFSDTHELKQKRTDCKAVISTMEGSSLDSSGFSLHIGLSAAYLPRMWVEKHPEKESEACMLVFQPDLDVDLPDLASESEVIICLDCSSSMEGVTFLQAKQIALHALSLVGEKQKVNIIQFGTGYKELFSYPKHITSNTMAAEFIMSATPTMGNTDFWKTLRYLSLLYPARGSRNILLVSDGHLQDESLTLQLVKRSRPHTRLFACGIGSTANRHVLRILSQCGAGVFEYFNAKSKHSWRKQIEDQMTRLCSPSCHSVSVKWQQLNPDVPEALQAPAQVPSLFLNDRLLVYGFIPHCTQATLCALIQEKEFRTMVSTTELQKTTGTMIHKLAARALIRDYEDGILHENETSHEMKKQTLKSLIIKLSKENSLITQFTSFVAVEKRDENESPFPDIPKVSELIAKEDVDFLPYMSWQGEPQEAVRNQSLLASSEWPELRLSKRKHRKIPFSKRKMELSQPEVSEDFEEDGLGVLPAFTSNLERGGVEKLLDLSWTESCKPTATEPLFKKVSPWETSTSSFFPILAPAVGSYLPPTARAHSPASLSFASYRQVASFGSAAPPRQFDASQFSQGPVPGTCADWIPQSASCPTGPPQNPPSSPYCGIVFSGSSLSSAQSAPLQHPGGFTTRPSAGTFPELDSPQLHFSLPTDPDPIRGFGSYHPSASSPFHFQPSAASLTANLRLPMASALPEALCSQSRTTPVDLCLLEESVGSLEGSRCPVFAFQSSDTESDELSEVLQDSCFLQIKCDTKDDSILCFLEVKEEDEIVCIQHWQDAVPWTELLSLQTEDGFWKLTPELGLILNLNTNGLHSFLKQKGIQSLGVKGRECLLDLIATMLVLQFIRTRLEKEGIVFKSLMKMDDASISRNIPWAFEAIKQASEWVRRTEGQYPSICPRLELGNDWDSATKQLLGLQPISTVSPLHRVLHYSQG", "probe-labelled cysteine peptide fold change": 0.224}
{"target": "NDRG3_Q9UGV2_30_NFQDFDCQEHDIETTHGVVHVTIR (UniProt Q9UGV2)", "probe-labelled cysteine peptide fold change": 0.0929}
{"target": "NDC1_Q9BTX1_9_ATAVSRPCAGR (UniProt Q9BTX1)", "probe-labelled cysteine peptide fold change": 0.00914}
{"target": "PAK2_Q13177_352_ECLQALEFLHANQVIHR (UniProt Q13177)", "sequence (Q13177 whole entry)": "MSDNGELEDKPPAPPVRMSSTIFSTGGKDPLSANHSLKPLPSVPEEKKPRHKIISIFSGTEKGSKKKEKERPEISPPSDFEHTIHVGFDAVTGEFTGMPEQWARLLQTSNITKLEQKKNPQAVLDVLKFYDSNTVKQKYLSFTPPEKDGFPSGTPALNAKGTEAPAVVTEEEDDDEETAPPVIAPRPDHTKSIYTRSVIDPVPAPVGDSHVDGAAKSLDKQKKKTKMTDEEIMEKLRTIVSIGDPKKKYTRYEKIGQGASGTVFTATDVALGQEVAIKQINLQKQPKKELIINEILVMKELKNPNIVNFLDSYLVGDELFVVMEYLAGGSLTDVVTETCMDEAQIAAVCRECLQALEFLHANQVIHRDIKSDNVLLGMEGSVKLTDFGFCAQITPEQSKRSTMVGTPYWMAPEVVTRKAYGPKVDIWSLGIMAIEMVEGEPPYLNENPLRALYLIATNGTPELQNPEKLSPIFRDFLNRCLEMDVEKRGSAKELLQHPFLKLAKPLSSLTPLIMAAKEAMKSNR", "probe-labelled cysteine peptide fold change": 0.0134}
{"target": "NUP43_Q8NFH3_222_VPLHCVDRHPNQQHVVATGGQDGMLSIWDVR (UniProt Q8NFH3)", "probe-labelled cysteine peptide fold change": 0.271}
{"target": "NEMF_O60524_575_YLTPGDIYVHADLHGATSCVIK (UniProt O60524)", "probe-labelled cysteine peptide fold change": 0.0554}
{"target": "NOP58_Q9Y2X3_106_LNLSCIHSPVVNELMR (UniProt Q9Y2X3)", "probe-labelled cysteine peptide fold change": 0.0103}
{"target": "NUP188_Q5SRE5_161_VEYADCVDK (UniProt Q5SRE5)", "probe-labelled cysteine peptide fold change": 0.394}
{"target": "PARK7_Q99497_46_DPVQCSR (UniProt Q99497)", "sequence (Q99497 whole entry, looked up)": "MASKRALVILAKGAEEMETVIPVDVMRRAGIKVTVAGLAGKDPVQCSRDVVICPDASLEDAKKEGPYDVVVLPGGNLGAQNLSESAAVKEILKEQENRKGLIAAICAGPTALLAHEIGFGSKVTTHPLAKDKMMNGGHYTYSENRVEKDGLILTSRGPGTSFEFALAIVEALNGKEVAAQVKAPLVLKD", "probe-labelled cysteine peptide fold change": 0.105}
{"target": "NSD2_O96028_1102_KGEFVNEYVGELIDEEECMAR (UniProt O96028)", "probe-labelled cysteine peptide fold change": -0.163}
{"target": "NDRG1_Q92597_289_MADCGGLPQISQPAK (UniProt Q92597)", "sequence (Q92597 whole entry, looked up)": "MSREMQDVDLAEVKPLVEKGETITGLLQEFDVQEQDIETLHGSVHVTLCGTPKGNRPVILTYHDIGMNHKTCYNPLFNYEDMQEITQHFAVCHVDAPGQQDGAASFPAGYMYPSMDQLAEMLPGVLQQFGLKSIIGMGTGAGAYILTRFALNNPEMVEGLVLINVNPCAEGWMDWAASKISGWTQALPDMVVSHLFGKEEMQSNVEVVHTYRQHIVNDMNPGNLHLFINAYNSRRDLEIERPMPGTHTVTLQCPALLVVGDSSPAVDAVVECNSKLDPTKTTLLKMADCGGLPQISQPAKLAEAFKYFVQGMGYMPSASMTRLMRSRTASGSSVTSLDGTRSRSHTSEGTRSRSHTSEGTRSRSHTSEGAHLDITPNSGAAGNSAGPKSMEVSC", "probe-labelled cysteine peptide fold change": -0.006}
{"target": "NUDT14_O95848_12_CAASPYLRPLTLHYR (UniProt O95848)", "probe-labelled cysteine peptide fold change": -0.125}
{"target": "NUP155_O75694_373_LYFSTCPFR (UniProt O75694)", "probe-labelled cysteine peptide fold change": 0.15}
{"target": "P4HB_P07237_397+400_NVFVEFYAPWCGHCK (UniProt P07237)", "sequence (P07237 whole entry, looked up)": "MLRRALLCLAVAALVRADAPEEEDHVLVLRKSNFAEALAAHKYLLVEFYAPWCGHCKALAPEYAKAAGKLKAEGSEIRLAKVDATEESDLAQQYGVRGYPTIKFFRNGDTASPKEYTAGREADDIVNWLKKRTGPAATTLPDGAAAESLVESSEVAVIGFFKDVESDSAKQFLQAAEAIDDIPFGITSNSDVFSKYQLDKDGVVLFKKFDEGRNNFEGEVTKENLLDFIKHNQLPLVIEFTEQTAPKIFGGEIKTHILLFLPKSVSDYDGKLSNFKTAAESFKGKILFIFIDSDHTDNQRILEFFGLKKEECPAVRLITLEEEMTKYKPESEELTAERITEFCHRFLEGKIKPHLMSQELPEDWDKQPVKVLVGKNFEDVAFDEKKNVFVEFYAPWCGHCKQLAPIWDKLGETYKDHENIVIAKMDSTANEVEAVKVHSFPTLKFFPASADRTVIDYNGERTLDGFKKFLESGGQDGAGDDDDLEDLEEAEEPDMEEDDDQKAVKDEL", "probe-labelled cysteine peptide fold change": -0.122}
{"target": "NDUFAF4_Q9P032_87_AAETCQEPK (UniProt Q9P032)", "sequence (Q9P032 whole entry)": "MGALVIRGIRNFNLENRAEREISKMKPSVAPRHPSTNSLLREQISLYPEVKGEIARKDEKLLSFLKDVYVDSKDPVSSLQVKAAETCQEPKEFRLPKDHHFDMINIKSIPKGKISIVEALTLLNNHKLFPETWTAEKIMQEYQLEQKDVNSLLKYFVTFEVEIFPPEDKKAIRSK", "probe-labelled cysteine peptide fold change": -0.0492}
{"target": "PDF_Q9HBH1_222_IIQHEMDHLQGCLFIDK (UniProt Q9HBH1)", "probe-labelled cysteine peptide fold change": -0.0352}
{"target": "NVL_O15381_803_EASICALR (UniProt O15381)", "probe-labelled cysteine peptide fold change": 0.0326}
{"target": "NUP160_Q12769_529_NLQQEFWCK (UniProt Q12769)", "probe-labelled cysteine peptide fold change": 0.248}
{"target": "NUP160_Q12769_1042_QLVVVLCER (UniProt Q12769)", "probe-labelled cysteine peptide fold change": 0.25}
{"target": "NUP155_O75694_667_HNGICIYFSR (UniProt O75694)", "probe-labelled cysteine peptide fold change": -0.0348}
{"target": "NET1_Q7Z628_267_GYCSNQLAAK (UniProt Q7Z628)", "probe-labelled cysteine peptide fold change": 0.0505}
{"target": "NIPBL_Q6KC79_304_GSRPPLILQSQSLPCSSPR (UniProt Q6KC79)", "probe-labelled cysteine peptide fold change": 0.204}
{"target": "PCNA_P12004_135_LMDLDVEQLGIPEQEYSCVVK (UniProt P12004)", "probe-labelled cysteine peptide fold change": -0.113}
{"target": "NOB1_Q9ULX3_147_GHSACEPENLEFSSFMFWR (UniProt Q9ULX3)", "probe-labelled cysteine peptide fold change": -0.0264}
{"target": "NEK1_Q96PY6_276_FLSPQLIAEEFCLK (UniProt Q96PY6)", "probe-labelled cysteine peptide fold change": 0.0381}
{"target": "ORC3_Q9UBD5_158_LISQLMDCCVDIK (UniProt Q9UBD5)", "probe-labelled cysteine peptide fold change": -0.0854}
{"target": "PAFAH1B2_P68402_206_ICKPLHELIMQLLEETPEEK (UniProt P68402)", "probe-labelled cysteine peptide fold change": -0.486}
{"target": "NECAP2_Q9NVZ3_11_MEESGYESVLCVKPDVHVYR (UniProt Q9NVZ3)", "probe-labelled cysteine peptide fold change": -0.174}
{"compound": "CC1Cc2ccccc2N1C(=O)C1CCCN(C1)C(=O)CCl (mixture of isomers) [TRIM25 ligand 11 (diastereomer mixture)]", "assay": "probe-labelled cysteine peptide fold change vs DMSO (competition) (log2 fold change); higher = less target engagement (more negative = stronger competition)", "conditions": "50 µM; THP-1; incubation time: 4 h"}
{"target": "NVL_O15381_460_LPQAFDFCHLAHLTPGFVGADLMALCR (UniProt O15381)", "probe-labelled cysteine peptide fold change": -0.00784}
{"target": "NDUFB7_P17568_90_HDWDYCEHR (UniProt P17568)", "probe-labelled cysteine peptide fold change": 0.191}
{"target": "NID1_P14543_679_EGSPDALQNPCYIGTHGCDTNAACRPGPR (UniProt P14543)", "probe-labelled cysteine peptide fold change": -0.182}
{"target": "OCIAD2_Q56VL3_106_VSYIGVCQSK (UniProt Q56VL3)", "probe-labelled cysteine peptide fold change": 0.116}
{"target": "PDLIM1_O00151_286_HRHPECYVCTDCGTNLK (UniProt O00151)", "probe-labelled cysteine peptide fold change": 0.192}
{"target": "NOP2_P46087_393_ILDMCCAPGGK (UniProt P46087)", "probe-labelled cysteine peptide fold change": -0.0998}
{"target": "PCID2_Q5JVF3_25_DGASCAELVSFK (UniProt Q5JVF3)", "probe-labelled cysteine peptide fold change": -0.0805}
{"target": "NLRX1_Q86UT6_779_DLRDLLLHDQCQITTLR (UniProt Q86UT6)", "probe-labelled cysteine peptide fold change": -0.114}
{"target": "OPLAH_O14841_408_LLPASFPCIFGPGENQPLSPEASR (UniProt O14841)", "probe-labelled cysteine peptide fold change": -0.252}
{"target": "PABPC4_Q13310-3_488_VGSECPDR (UniProt Q13310)", "probe-labelled cysteine peptide fold change": -0.166}
{"target": "NOC4L_Q9BVI4_509_KGPEPVPLEFIPAQGLLGRPGELCAQHFTLS (UniProt Q9BVI4)", "probe-labelled cysteine peptide fold change": -0.199}
{"target": "NLN_Q9BYT8_451_YNHAACFGLQPGCLLPDGSR (UniProt Q9BYT8)", "probe-labelled cysteine peptide fold change": 0.181}
{"target": "PARP4_Q9UKK3_1099_LLVYGFIPHCTQATLCALIQEK (UniProt Q9UKK3)", "probe-labelled cysteine peptide fold change": -0.243}
{"target": "NDRG3_Q9UGV2_30_NFQDFDCQEHDIETTHGVVHVTIR (UniProt Q9UGV2)", "probe-labelled cysteine peptide fold change": 0.0549}
{"target": "NDC1_Q9BTX1_9_ATAVSRPCAGR (UniProt Q9BTX1)", "probe-labelled cysteine peptide fold change": -0.136}
{"target": "PAK2_Q13177_352_ECLQALEFLHANQVIHR (UniProt Q13177)", "probe-labelled cysteine peptide fold change": 0.223}
{"target": "NUP43_Q8NFH3_222_VPLHCVDRHPNQQHVVATGGQDGMLSIWDVR (UniProt Q8NFH3)", "probe-labelled cysteine peptide fold change": 0.0847}
{"target": "NEMF_O60524_575_YLTPGDIYVHADLHGATSCVIK (UniProt O60524)", "probe-labelled cysteine peptide fold change": 0.13}
{"target": "NOP58_Q9Y2X3_106_LNLSCIHSPVVNELMR (UniProt Q9Y2X3)", "probe-labelled cysteine peptide fold change": 0.12}
{"target": "NUP188_Q5SRE5_161_VEYADCVDK (UniProt Q5SRE5)", "probe-labelled cysteine peptide fold change": 0.321}
{"target": "PARK7_Q99497_46_DPVQCSR (UniProt Q99497)", "probe-labelled cysteine peptide fold change": 0.0666}
{"target": "NSD2_O96028_1102_KGEFVNEYVGELIDEEECMAR (UniProt O96028)", "probe-labelled cysteine peptide fold change": -0.0932}
{"target": "NDRG1_Q92597_289_MADCGGLPQISQPAK (UniProt Q92597)", "probe-labelled cysteine peptide fold change": -0.0335}
{"target": "NUDT14_O95848_12_CAASPYLRPLTLHYR (UniProt O95848)", "probe-labelled cysteine peptide fold change": 0.0208}
{"target": "NUP155_O75694_373_LYFSTCPFR (UniProt O75694)", "probe-labelled cysteine peptide fold change": 0.262}
{"target": "P4HB_P07237_397+400_NVFVEFYAPWCGHCK (UniProt P07237)", "probe-labelled cysteine peptide fold change": -0.34}
{"target": "NDUFAF4_Q9P032_87_AAETCQEPK (UniProt Q9P032)", "probe-labelled cysteine peptide fold change": -0.243}
{"target": "PDF_Q9HBH1_222_IIQHEMDHLQGCLFIDK (UniProt Q9HBH1)", "probe-labelled cysteine peptide fold change": 0.0675}
{"target": "NVL_O15381_803_EASICALR (UniProt O15381)", "probe-labelled cysteine peptide fold change": 0.175}
{"target": "NUP160_Q12769_529_NLQQEFWCK (UniProt Q12769)", "probe-labelled cysteine peptide fold change": 0.177}
{"target": "NUP160_Q12769_1042_QLVVVLCER (UniProt Q12769)", "probe-labelled cysteine peptide fold change": 0.0629}
{"target": "NUP155_O75694_667_HNGICIYFSR (UniProt O75694)", "probe-labelled cysteine peptide fold change": 0.207}
{"target": "NET1_Q7Z628_267_GYCSNQLAAK (UniProt Q7Z628)", "probe-labelled cysteine peptide fold change": 0.103}
{"target": "NIPBL_Q6KC79_304_GSRPPLILQSQSLPCSSPR (UniProt Q6KC79)", "probe-labelled cysteine peptide fold change": 0.00224}
{"target": "PCNA_P12004_135_LMDLDVEQLGIPEQEYSCVVK (UniProt P12004)", "probe-labelled cysteine peptide fold change": 0.0916}
{"target": "NOB1_Q9ULX3_147_GHSACEPENLEFSSFMFWR (UniProt Q9ULX3)", "probe-labelled cysteine peptide fold change": -0.119}
{"target": "NEK1_Q96PY6_276_FLSPQLIAEEFCLK (UniProt Q96PY6)", "probe-labelled cysteine peptide fold change": 0.161}
{"target": "ORC3_Q9UBD5_158_LISQLMDCCVDIK (UniProt Q9UBD5)", "probe-labelled cysteine peptide fold change": -0.134}
{"target": "PAFAH1B2_P68402_206_ICKPLHELIMQLLEETPEEK (UniProt P68402)", "probe-labelled cysteine peptide fold change": -0.692}
{"target": "NECAP2_Q9NVZ3_11_MEESGYESVLCVKPDVHVYR (UniProt Q9NVZ3)", "probe-labelled cysteine peptide fold change": -0.048}
